Screening data from PubChem BioAssay.
Shown are actives, neighbours in structure and some others; about 4.7% of the full set was active somewhere.
D1 agonist: human D1 receptor agonism. P21728. HEK293 T-REx D1 cells, calcium flux, agonist mode. activation, % at 2 µM. 360,000 compounds, 1% hits. AID 504660
Target sequence (P21728 whole entry, looked up): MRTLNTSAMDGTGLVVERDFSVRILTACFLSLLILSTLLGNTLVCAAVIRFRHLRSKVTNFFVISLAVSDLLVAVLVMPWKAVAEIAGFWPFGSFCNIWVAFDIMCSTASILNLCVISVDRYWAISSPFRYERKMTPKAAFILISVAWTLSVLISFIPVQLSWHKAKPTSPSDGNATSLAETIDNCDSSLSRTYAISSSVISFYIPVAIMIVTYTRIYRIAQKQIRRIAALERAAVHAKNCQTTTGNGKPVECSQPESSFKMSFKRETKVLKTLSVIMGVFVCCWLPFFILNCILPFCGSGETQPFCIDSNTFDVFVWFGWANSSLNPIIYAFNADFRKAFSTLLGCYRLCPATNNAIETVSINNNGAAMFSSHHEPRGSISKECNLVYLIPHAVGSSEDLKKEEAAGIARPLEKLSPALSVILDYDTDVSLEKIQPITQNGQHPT
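Tetracycline-induced HEK293 TREx D1 cells, force-coupled to calcium signalling, were dye-loaded with a no-wash calcium kit. Compound was pin-added after a 10 s baseline. Fluorescence was read kinetically at 1 cycle/s for 180 s, with calcium rises flagged as agonism.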
D1 antag: blocks dopamine activation of the human D1 receptor | activity change, negative = inhibition, % at 10 µM | HEK293 TREx D1 cells, calcium flux, dopamine EC80; hits give low values | 360,000 compounds, 3.2% hits | P21728 | AID 504652; in the data active = activity change below about -30%
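Compound effects on dopamine-evoked calcium signalling were measured in tetracycline-induced HEK293 Trex D1 cells. Dopamine at EC80 followed a 180 s compound pre-read, and fluorescence was tracked kinetically for 180 s more.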
TRHR enhancer: allosterically enhances the human TRH receptor | 360,000 compounds, 0.66% hits | enhancement, % at 2 µM | P34981 | TRHR cells, fluo-8 calcium fluorescence, EC20 TRH enhancement | AID 493056; in the data active = enhancement above about 30%
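Enhancer read-out: after compound pinning and an initial kinetic agonist-mode read, an EC20 of TRH (10 nM final) was injected and fluo-8 calcium signal (Ex 480/Em 530) followed at 1 s/cycle for 100 cycles in TRHR-expressing cells.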
TRHR agonist: activates the human TRH receptor. AID 493084. TRHR cells, calcium flux fluo-8, FDSS agonist mode. activation, % at 2 µM. P34981. 360,000 compounds, 0.18% hits
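In this calcium-flux screen, cells bearing human TRHR are dye-loaded with fluo-8, baselined for 10 cycles, then exposed to library compounds; positive kinetic calcium responses during the agonist phase mark hits, with TRH as control.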
D1 potentiator: human D1 dopamine receptor positive modulation; P21728; HEK293 TREx D1 cells, calcium flux, dopamine EC20 potentiation; potentiation, % at 10 µM; 360,000 compounds, 0.036% hits; AID 504651; in the data active = potentiation above about 30%
Numbers stand for hits; ! = not confirmed by another sample. Rule as the data show it, unless noted: active = activation above about 30%; inactive = the rest.

`CCOCCCNc1nc2c(C)cccn2c(=O)c1/C=C1\SC(=S)N(C(C)CC)C1=O` (stereo unspecified) gave D1 agonist 113.6, D1 antag inactive, TRHR enhancer inactive, TRHR agonist inactive and D1 potentiator inactive.
For COC(=O)c1c(C)sc(-c2c(-c3ccc(F)cc3)[nH]c3[nH]c(=O)[nH]c(=O)c23)c1O the results were D1 agonist 131.0, D1 antag inactive, TRHR enhancer inactive, TRHR agonist 56.4 and D1 potentiator inactive.
COc1ccc(CN(C(=O)c2nsc(Cl)c2Cl)C(C(=O)NC2CCCC2)c2ccc(C)cc2)cc1 (stereo unspecified) was read as D1 agonist inactive, D1 antag inactive, TRHR enhancer 37.0, TRHR agonist inactive and D1 potentiator inactive.
For CNc1nc(-c2ccc3c(c2)CCN3C(=O)CC(C)(C)C)c(C)s1 the results were D1 agonist inactive, D1 antag -35, TRHR enhancer inactive, TRHR agonist inactive and D1 potentiator inactive.
Screening COc1ccccc1CNS(=O)(=O)c1ccc2c(c1)NC(=O)CC(=O)N2 returned D1 agonist inactive, D1 antag -32.6, TRHR enhancer inactive, TRHR agonist inactive and D1 potentiator inactive.
`Cc1ccc(N2C(=O)CSC23C(=O)Nc2ccccc23)cc1F` (stereo unspecified) gave D1 agonist inactive, D1 antag inactive, TRHR enhancer inactive, TRHR agonist inactive and D1 potentiator inactive.
For COc1ccc(-c2nnc(SCC(=O)NCc3cccs3)n2CC(C)C)cc1 the results were D1 agonist inactive, D1 antag inactive, TRHR enhancer inactive, TRHR agonist inactive and D1 potentiator inactive.
For CCOC(=O)C1CCCN(c2nc3c(S(=O)(=O)c4ccc(Br)cc4)nnn3c3ccsc23)C1 (stereo unspecified) the results were D1 agonist inactive, D1 antag inactive, TRHR enhancer inactive, TRHR agonist inactive and D1 potentiator inactive.
For NCCc1c(-c2ccccc2)n(-c2ccccc2)c2ccccc12 the results were D1 agonist 102, D1 antag inactive, TRHR enhancer inactive, TRHR agonist inactive and D1 potentiator inactive.
Screening COc1ccc(N(CC(=O)NCCc2ccccc2)S(=O)(=O)c2c(C)nn(C)c2C)cc1 returned D1 agonist inactive, D1 antag inactive, TRHR enhancer inactive, TRHR agonist inactive and D1 potentiator inactive.
`Cc1ccc(/C=C2/Sc3ccc(C(=O)N4CCN(c5ccccn5)CC4)cc3NC2=O)cc1` gave D1 agonist inactive, D1 antag -46, TRHR enhancer inactive, TRHR agonist inactive and D1 potentiator inactive.
Screening O=c1c2[nH]c3ccccc3c2ncn1CCC1=CCCCC1 returned D1 agonist inactive, D1 antag inactive, TRHR enhancer inactive, TRHR agonist inactive and D1 potentiator inactive.
For COc1ccc(NC(=S)Nc2ccc3snnc3c2)cc1 the results were D1 agonist inactive, D1 antag inactive, TRHR enhancer inactive, TRHR agonist inactive and D1 potentiator inactive.
O=C(Cc1cc(=O)[nH][nH]1)N/N=C/c1ccccc1Cl was read as D1 agonist inactive, D1 antag inactive, TRHR enhancer inactive, TRHR agonist inactive and D1 potentiator inactive.
COc1ccc(-c2cccc(NC(=O)c3cccs3)c2)nn1 was read as D1 agonist inactive, D1 antag inactive, TRHR enhancer inactive, TRHR agonist inactive and D1 potentiator inactive.
For COc1ccc(S(=O)(=O)N2CCCCC2)cc1C(=O)Nc1cccc(C(F)(F)F)c1 the results were D1 agonist inactive, D1 antag inactive, TRHR enhancer inactive, TRHR agonist inactive and D1 potentiator inactive.
Screening CCOc1cc(OCC)cc(C(=O)Nc2cccc(-c3nc4ccccc4[nH]3)c2)c1 returned D1 agonist inactive, D1 antag -37.9, TRHR enhancer inactive, TRHR agonist inactive and D1 potentiator inactive.
Screening OCCN1CCN(CC(O)COc2ccc(C34CC5CC(CC(C5)C3)C4)cc2)CC1 (stereo unspecified) returned D1 agonist 63, D1 antag -42, TRHR enhancer inactive, TRHR agonist inactive and D1 potentiator inactive.
`Cc1cccc(C(=O)NCC(=O)Nc2ccncc2)c1` gave D1 agonist inactive, D1 antag inactive, TRHR enhancer inactive, TRHR agonist inactive and D1 potentiator inactive.
Screening O=C(COc1ccc(Br)cc1CO)Nc1ccc(F)cc1 returned D1 agonist inactive, D1 antag inactive, TRHR enhancer inactive, TRHR agonist inactive and D1 potentiator inactive.
For Cc1c(Cl)cccc1N1C(=O)CC(N(O)c2ccccc2)C1=O (stereo unspecified) the results were D1 agonist inactive, D1 antag inactive, TRHR enhancer inactive, TRHR agonist inactive and D1 potentiator inactive.
COc1ccc(-c2cc(C(=O)Nc3c(C(=O)c4ccc(C)c(F)c4)oc4ccccc34)no2)cc1 was read as D1 agonist inactive, D1 antag inactive, TRHR enhancer inactive, TRHR agonist inactive and D1 potentiator inactive.
Screening CCOC(=O)c1sc(NC(=O)/C=C/c2cnn(CC)c2C)c(C(=O)OCC)c1C returned D1 agonist inactive, D1 antag -60, TRHR enhancer inactive, TRHR agonist inactive and D1 potentiator inactive.
CCCC(=O)c1c[nH]c(C(=O)N2CCOCC2)c1 was read as D1 agonist inactive, D1 antag inactive, TRHR enhancer 36 and TRHR agonist inactive.
For O=S(=O)(NC1CCC(CNS(=O)(=O)c2c(F)cccc2F)CC1)c1ccc2c(c1)OCCO2 (stereo unspecified) the results were D1 agonist inactive, D1 antag inactive, TRHR enhancer inactive, TRHR agonist inactive and D1 potentiator inactive.
`Cc1c(C(=O)N2CCN(c3ccc([N+](=O)[O-])cc3)CC2)sc2ncn(CC(=O)N3CCOCC3)c(=O)c12` gave D1 agonist 54, D1 antag inactive, TRHR enhancer inactive and TRHR agonist inactive.
For O=C(/C=C/c1ccccc1[N+](=O)[O-])N1CCN(c2ccccc2F)CC1 the results were D1 agonist inactive, D1 antag -68, TRHR enhancer inactive, TRHR agonist inactive and D1 potentiator inactive.
CC(=O)N1N=C2/C(=C/c3ccccc3)CCCC2C1c1ccccc1 (stereo unspecified) was read as D1 agonist inactive, D1 antag inactive, TRHR enhancer 31, TRHR agonist inactive and D1 potentiator inactive.
O=C(NCc1cccnc1)NC1(C(F)(F)F)Oc2ccccc2O1 was read as D1 agonist inactive, D1 antag -42, TRHR enhancer inactive, TRHR agonist inactive and D1 potentiator inactive.
`COC(=O)c1cc(-c2ccc(Cl)cc2)c2c(=O)[nH]c(=O)n(C)c2n1` gave D1 agonist inactive, D1 antag inactive, TRHR enhancer inactive, TRHR agonist inactive and D1 potentiator inactive.
For Cc1ccc(C(=O)OCCOc2cccc(Cl)c2)cc1S(=O)(=O)N1CCOCC1 the results were D1 agonist 31.0, D1 antag inactive, TRHR enhancer inactive, TRHR agonist inactive and D1 potentiator inactive.
